Screening data deposited in PubChem BioAssay by Broad Institute.
A selection follows.
aSyn 5UTR act – Activators working through SNCA 5'UTR binding (MLPCN); alpha-synuclein 5'UTR reporter, activators screen; activity score, % (tested at 7.5 µM), hits read low; hit rate 7.1% among 300,000; AID 1814; in the data active = activity score below about -60%
Hits are given with their value.

How did O=C(c1nc2ccccc2s1)N1CCSCC1 do in these assays?
aSyn 5UTR act: -92

Results for COc1ccc(-c2nc(-c3ccccc3OC)no2)cc1OC ?
aSyn 5UTR act: -231

How did Cc1nc(NC(=O)c2ccc(Cl)cc2)nc2cc3c(cc12)OCO3 do in these assays?
aSyn 5UTR act: -84

How did Cc1ccc(OCCCSc2ncccn2)cc1C do in these assays?
aSyn 5UTR act: -103.9

How did c1ccc2c(c1)CC/C2=N/Nc1nc2ccccc2[nH]1 do in these assays?
aSyn 5UTR act: -174

Results for COc1ccc(C(=O)C(CN2CCOCC2)c2ccccc2)cc1F (stereo unspecified) ?
aSyn 5UTR act: -108.1

Results for Cc1cc(C(=O)N/N=C/c2cccs2)n[nH]1 ?
aSyn 5UTR act: -83

How did O=C(Nc1ccc(F)cc1)c1ccc2nsnc2c1 do in these assays?
aSyn 5UTR act: -175

How did CC(C)Oc1ccc(CSc2ncn[nH]2)cc1 do in these assays?
aSyn 5UTR act: -83.8

Results for CN(C)c1ccc(N/C=C/C(=O)C(C)(C)C)cc1 ?
aSyn 5UTR act: -77.9

How did Cc1nc(NC(=O)c2oc3ccccc3c2C)sc1C(=O)N(C)C do in these assays?
aSyn 5UTR act: -193

Results for O=C(NCCc1ccccc1)c1cc(-c2ccco2)on1 ?
aSyn 5UTR act: -321

How did CCOc1ccc2nc(N3CCCC(C(=O)N4CCN(CC)CC4)C3)sc2c1 (stereo unspecified) do in these assays?
aSyn 5UTR act: -96

How did Cc1ccc(C)c2nc3sc(C(=O)N4CCOCC4)c(N)c3cc12 do in these assays?
aSyn 5UTR act: -128.8

What do the screens show for `COc1cc(C2=NOC(C(=O)NCc3ccc(F)cc3)C2)cc(OC)c1OC` (stereo unspecified)?
aSyn 5UTR act: inactive

What do the screens show for `c1ccc2[nH]c(SCc3ccc(-c4nnco4)cc3)nc2c1`?
aSyn 5UTR act: -142

What do the screens show for `c1ccc(OCc2nc(-c3ccccc3)no2)cc1`?
aSyn 5UTR act: -202.0

Results for NC(=O)c1ccccc1NC(=O)CCc1ccccc1 ?
aSyn 5UTR act: -113

Results for COc1ccc(NC(=O)Nc2cccs2)cc1Cl ?
aSyn 5UTR act: -166.9

How did CCCN1CCC(=NNc2ccc(C(=O)O)cc2)CC1 do in these assays?
aSyn 5UTR act: -113

Results for Cc1ccc(C)c(N(CC(=O)Nc2ccc(-c3nc4ccc(C)cc4s3)cc2)S(C)(=O)=O)c1 ?
aSyn 5UTR act: -80

How did Cc1occc1C(=O)N/N=C/c1cccc2ccccc12 do in these assays?
aSyn 5UTR act: -200

What do the screens show for `O=C(NCc1ccco1)Nc1ccc(Br)cc1Cl`?
aSyn 5UTR act: -170

What do the screens show for `CN(C)c1ccc(C(=O)N/N=C/c2ccccn2)cc1`?
aSyn 5UTR act: -85

Results for CC(C)Oc1cccc(C(=O)NC(=S)Nc2cccnc2)c1 ?
aSyn 5UTR act: -114

What do the screens show for `COc1cc(C(c2c(C)[nH][nH]c2=O)c2c(C)[nH][nH]c2=O)ccc1OCc1ccc([N+](=O)[O-])cc1`?
aSyn 5UTR act: -146

How did CCOc1ccc(NC(=O)c2ccccn2)cc1 do in these assays?
aSyn 5UTR act: inactive

How did COc1ccc(Cc2nc(-c3ccncc3)no2)cc1 do in these assays?
aSyn 5UTR act: -79.4

How did Cn1cc(Cl)c(C(=O)Nc2nccs2)n1 do in these assays?
aSyn 5UTR act: -72

What do the screens show for `Nc1nnnn1/N=C/c1ccc(N2CCCCC2)c([N+](=O)[O-])c1`?
aSyn 5UTR act: -64

How did Cc1nn(-c2ccccc2)c(/N=C/c2ccccc2O)c1-c1ccccc1 do in these assays?
aSyn 5UTR act: -176

How did COc1ccc(C(=O)Nn2c(SCC(=O)NCC3CCCO3)nc3ccccc3c2=O)cc1 (stereo unspecified) do in these assays?
aSyn 5UTR act: inactive

What do the screens show for `CCc1nnc(NC(=O)CSc2nc3c(cc2C#N)CCC3)s1`?
aSyn 5UTR act: -159

How did Cc1sc2ncn(/N=C/c3ccco3)c(=O)c2c1C do in these assays?
aSyn 5UTR act: -67

Results for CC1Cc2ccccc2N1C(=O)c1ccc(Br)o1 (stereo unspecified) ?
aSyn 5UTR act: -129

How did COC(=O)CSc1nc2cc(C)ccc2cc1C#N do in these assays?
aSyn 5UTR act: -189

How did COC(=O)Nc1nnc(-c2ccc(OC)cc2)s1 do in these assays?
aSyn 5UTR act: -76

Results for CCCC(=O)Nc1ccc2nc(SCC(=O)Nc3ccc(N4CCOCC4)c(Cl)c3)sc2c1 ?
aSyn 5UTR act: -150

Results for CC1CCC/C(=N/Nc2nc3ccccc3s2)C1 (stereo unspecified) ?
aSyn 5UTR act: -134

What do the screens show for `O=C(N/N=C/c1c(O)ccc2ccccc12)c1[nH]ncc1Br`?
aSyn 5UTR act: inactive

How did Cc1ccc2nc(NC(=S)NC(=O)c3cccs3)sc2c1 do in these assays?
aSyn 5UTR act: -104.0

How did O=C(Nc1ccc(CN2CCOCC2)cc1)c1ccc(Cl)cc1Cl do in these assays?
aSyn 5UTR act: -96.4

What do the screens show for `C=CC[n+]1c(/C=C2\C=Cc3cc(C)ccc3N2CC)ccc2ccccc21`?
aSyn 5UTR act: inactive

What do the screens show for `CC(=O)c1ccccc1OCCOCCOCCOc1ccccc1C(C)=O`?
aSyn 5UTR act: inactive

What do the screens show for `CC(=O)c1c(C)[nH]c(C(=O)NCCc2cccc(C)c2)c1C`?
aSyn 5UTR act: -170

What do the screens show for `CC(=O)CCSc1ncnc2sc(-c3ccccc3)cc12`?
aSyn 5UTR act: -174

Results for Cc1nc2ccccc2c(=O)n1/N=C/c1ccccc1F ?
aSyn 5UTR act: -101

Results for CCOc1ccc(NC(=O)c2ccccc2OCC(=O)c2ccccc2)cc1 ?
aSyn 5UTR act: -83

How did Cc1ccccc1N=CC1=C(O)c2ccccc2C1=O do in these assays?
aSyn 5UTR act: -138.4

What do the screens show for `O=C(O)/C(=C\C(=O)c1ccccc1)Nc1ccccc1`?
aSyn 5UTR act: -91

Results for Clc1ccc(OCc2nc(-c3ccncc3)no2)c(Br)c1 ?
aSyn 5UTR act: -118.8

What do the screens show for `CCOC(=O)c1cccc(NC(=O)c2ccc3c(c2)OCO3)c1`?
aSyn 5UTR act: -125.8

How did CCOc1ccc2c(c1)C(C)=CC(C)(C)N2S(=O)(=O)c1ccc(NC(C)=O)cc1 do in these assays?
aSyn 5UTR act: inactive

What do the screens show for `COc1ccc(C(=O)CC(=O)c2ccc(OC)cc2)cc1`?
aSyn 5UTR act: -70.8

What do the screens show for `CCCCOc1ccc(-c2ncc(Cl)cn2)cc1`?
aSyn 5UTR act: -89

Results for CCN1C(=O)/C(=C/c2nc3ccccc3c(=O)n2-c2ccccc2)c2ccccc21 ?
aSyn 5UTR act: -104

How did Cc1ccc(Nc2nc(-c3sc(N)nc3C)cs2)cc1 do in these assays?
aSyn 5UTR act: -134

How did O=[n+]1cc(-c2cc3ccccc3o2)n([O-])c2c1CCCC2 do in these assays?
aSyn 5UTR act: -91

What do the screens show for `Cc1cc(/C=N/NC(=O)c2cccc(F)c2)c(C)n1-c1ccccc1`?
aSyn 5UTR act: -152

How did Cc1ccccc1OCC(=O)O/N=C(\N)Cc1cccs1 do in these assays?
aSyn 5UTR act: -63

What do the screens show for `CCC(=O)Nc1cccc(C(=O)/C=C/c2cc(Br)ccc2OC)c1`?
aSyn 5UTR act: -125

Results for Cc1cccc(NCc2ccc(N(C)C)cc2)n1 ?
aSyn 5UTR act: -72
